Data: the supplement of paper PMC13380429

System: Vero E6 infected with SARS-CoV-2
Experiment: inhibition of SARS-CoV-2 cytopathic effect; higher = more antiviral protection, active = above 15
Conditions: 48 h

Measured: inhibition of SARS-CoV-2 cytopathic effect

CN1Cc2c(N)cccc2C(c2ccccc2)C1 (stereo not given) [nomifensine]
inactive: 1 nM 0.22% | 8.33 nM 1.01% | 100 nM 2.41% | 833.33 nM 1.13% | 10000 nM 0.73%

Cc1c2oc3c(C)ccc(C(=O)N[C@@H]4C(=O)N[C@@H](C(C)C)C(=O)N5CCC[C@H]5C(=O)N(C)CC(=O)N(C)[C@@H](C(C)C)C(=O)O[C@@H]4C)c3nc-2c(C(=O)N[C@@H]2C(=O)N[C@@H](C(C)C)C(=O)N3CCC[C@H]3C(=O)N(C)CC(=O)N(C)[C@@H](C(C)C)C(=O)O[C@@H]2C)c(N)c1=O [actinomycin-d]
inactive: 1 nM -0.33% | 8.33 nM 1.99% | 100 nM 0.83% | 833.33 nM -8.47% | 10000 nM -14.8%

CCCCCCc1ccc(O)cc1O.Nc1c2ccccc2nc2ccccc12 [acrisorcin]
inactive: 1 nM 1.59% | 8.33 nM 2.93% | 100 nM 1.22% | 833.33 nM 3.53% | 10000 nM -18.5%

COc1ccccc1OCC(O)CN1CCN(CC(=O)Nc2c(C)cccc2C)CC1 (stereo not given) [ranolazine]
inactive: 1 nM 0.1% | 8.33 nM -0.38% | 100 nM -2.33% | 833.33 nM 0.17% | 10000 nM -0.73%

CC#CCn1c(N2CCC[C@@H](N)C2)nc2c1c(=O)n(Cc1nc(C)c3ccccc3n1)c(=O)n2C [linagliptin]
inactive: 1 nM 0.74% | 8.33 nM -3.62% | 100 nM -0.93% | 833.33 nM -3.72% | 10000 nM -11.3%

NCCS [cysteamine]
inactive: 1 nM 1.07% | 8.33 nM 0.1% | 100 nM 0.28% | 833.33 nM -1.61% | 10000 nM -4.62%
